# The list is not random: actives were taken first. Their share in the collection is about 4.6%.
# GRIN3A LBD mod = NR3A (human) ligand-binding domain modulation; AID 1259313; NR3A LBD differential scanning fluorimetry, Tm shift; 0% = protein alone, 100% = glycine-bound protein; 340,000 tested, 2.5% active; Tm shift relative to glycine control, % at 25 µM;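 active = melting temperature shift of at least 10% of the positive control shift, at one fixed dose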
# KLK7 zymogen act = activators of human kallikrein-7 zymogen. P49862. purified proKLK7, EDANS-DABCYL substrate fluorescence; 100% is mature enzyme control, 0% vehicle. activation, % at 7 µM. 370,000 tested, 0.9% active. AID 652039;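 active = activation above the mean of all tested compounds plus 3 SD, computed per campaign excluding outliers beyond control limits, cut at about 13% in these data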
# Target sequence (P49862 whole entry, looked up): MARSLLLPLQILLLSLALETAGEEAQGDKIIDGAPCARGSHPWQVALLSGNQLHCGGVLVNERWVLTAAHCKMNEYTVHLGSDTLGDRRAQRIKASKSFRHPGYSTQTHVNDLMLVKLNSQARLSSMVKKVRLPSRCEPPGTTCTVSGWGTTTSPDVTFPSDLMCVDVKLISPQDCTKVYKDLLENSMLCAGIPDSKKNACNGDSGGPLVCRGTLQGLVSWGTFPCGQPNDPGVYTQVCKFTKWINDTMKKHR
# FAS-TE inh = blocks the thioesterase domain of human fatty acid synthase | inhibition, % at 15 µM | recombinant FAS-TE, OMFH fluorogenic substrate, fluorescence endpoint | P49327 | 360,000 tested, 0.67% active;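 active = compounds whose normalised, plate-corrected inhibition of enzyme fluorescence in the single-dose primary screen is 50% or more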;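 also: 0% = DMSO with enzyme and 100% = substrate without enzyme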
# ADAM17 inh = inhibits human ADAM17 | P78536 | recombinant ADAM17, EDANS/DABCYL FRET peptide cleavage | inhibition, % at 6.95 µM | 370,000 tested, 0.83% active | AID 720648;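 active = inhibition above the mean of compounds lying between control limits plus 3 SD, set per campaign, cut at about 8.5% in these data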;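 also: 0% = DMSO-only wells as the low control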
# ADAM10 inh = ADAM10 inhibition, QFRET primary screen. inhibition, % at 7 µM. O14672. recombinant ADAM10, EDANS/DABCYL FRET peptide cleavage, 3 h. AID 720582. 370,000 tested, 0.62% active;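 active = inhibition above a per-campaign cutoff equal to the mean of compounds falling between control-based bounds plus 3 SD, cut at about 20% in these data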;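 also: 0% = DMSO wells while the 100% control is not disclosed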
# FAS-TE inh conf = confirmation of human fatty acid synthase thioesterase inhibitors; recombinant FAS-TE, OMFH fluorogenic substrate, fluorescence; 2,300 tested, 45% active; inhibition, % at 15 µM; shares compounds with FAS-TE inh;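 active = compounds inhibiting the enzyme by at least 50% at 15 µM in any one of the replicates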;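 also: 0% = enzyme with DMSO only and 100% = wells lacking enzyme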
# ADAM10 confirm = confirmation of inhibitors of human ADAM10; shares compounds with ADAM10 inh; ADAM10 QFRET peptide cleavage, EDANS fluorescence; inhibition, % at 6.95 µM; 2,100 tested, 1% active;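 active = inhibition above about 20% chosen separately for each screening run, limit read from the data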;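 also: 0% = DMSO wells and 100% = marimastat wells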
# ADAM17 ctr = ADAM17 inhibition, counter-screen for ADAM10 exosite hits. shares compounds with ADAM10 inh. ADAM17 QFRET peptide cleavage, EDANS fluorescence. inhibition, % at 6.95 µM. 2,100 tested, 0.5% active;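 active = mean triplicate inhibition above the solvent-only control wells' mean plus 3 SD, cut at about 12% in these data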;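 also: 0% = DMSO wells and 100% = marimastat wells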
# ADAM10 ctr = counter-screen for ADAM17 exosite inhibitors: inhibitors of human ADAM10; shares compounds with ADAM17 inh; recombinant ADAM10, EDANS/DABCYL FRET peptide cleavage, 3 h; inhibition, % at 6.95 µM; 2,900 tested, 47% active; AID 743256;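 active = mean inhibition over the triplicate runs exceeds the activity threshold set in the earlier primary screen, cut at about 20% in these data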;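 also: 0% = DMSO wells and 100% = marimastat wells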
# ADAM17 confirm = human ADAM17 inhibition, confirmation; inhibition, % at 6.95 µM; 2,900 tested, 65% active; recombinant ADAM17, EDANS/DABCYL QFRET peptide cleavage; shares compounds with ADAM17 inh;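 active = mean inhibition across replicates above the hit cutoff set in the primary screen, cut at about 8.5% in these data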;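 also: 0% = DMSO wells and 100% = marimastat wells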
# Starred values were filed as active, the others as inactive; · = no result shown.
SMILES,GRIN3A LBD mod,KLK7 zymogen act,FAS-TE inh,ADAM17 inh,ADAM10 inh,FAS-TE inh conf,ADAM10 confirm,ADAM17 ctr,ADAM10 ctr,ADAM17 confirm
O=[N+]([O-])c1cccc(/C=C/c2ccc3cccc(O)c3n2)c1,7.2,-0.2,5.4,2.9,6.9,·,·,·,·,·
Cc1ccc(S(=O)(=O)Nc2ccc3c(c2)C(=O)N([C@@H](C)CO)C[C@@H](C)[C@@H](CN(C)S(=O)(=O)c2ccccc2)OCCCC[C@H](C)O3)cc1,·,0.5,79.4*,7.7,22.9*,-1.5,6.9,2.4,·,·
COc1cc2c(cc1NC(=O)COC(=O)[C@@H](NS(=O)(=O)c1ccccc1)C(C)C)oc1ccccc12,6.7,-14.0,66.9*,10.5*,19.4,-4.6,·,·,-5.0,4.8
CC(C)[C@H](Nc1ccc(C(F)(F)F)cc1[N+](=O)[O-])C(=O)O,8.5,0.4,-3.3,-2.9,3.7,·,·,·,·,·
Cc1ccc(S(=O)(=O)N(C)C[C@@H]2OCCCC[C@H](C)Oc3ccc(NC(=O)Nc4ccc(F)cc4)cc3C(=O)N([C@H](C)CO)C[C@H]2C)cc1,·,0.2,62.5*,8.4,23.3*,0.4,7.5,3.0,·,·
Cc1ccc(CN2CC(=O)N3[C@H]4c5cc(Cl)ccc5OC[C@@H]4[C@H](c4ccccc4)[C@]3(C)C2=O)cc1,-2.4,-0.7,83.5*,9.4*,15.4,17.2,·,·,7.5,7.0
C[C@@H]1CCCCO[C@H](CN(C)S(=O)(=O)c2cccs2)[C@@H](C)CN([C@H](C)CO)C(=O)c2cc(NC(=O)Nc3ccc4c(c3)OCO4)ccc2O1,·,-0.4,59.8*,5.0,19.9*,11.3,4.7,1.5,·,·
CCOc1cc2[nH]c(=S)n(CCOC)c(=O)c2cc1OCC,0.8,-0.3,-2.8,-0.5,3.3,·,·,·,·,·
CC(C)(C)OC(=O)NCCCC[C@H](NC(=O)c1[nH]cnc1C(=O)Nc1ccccc1)C(=O)OC(C)(C)C,-5.7,-0.2,68.6*,10.6*,36.0*,80.2*,3.9,1.5,44.3*,21.7*
C=CCN1C(=O)[C@@H](CC(=O)N2CCOCC2)[C@]2(C(=O)OC)CCCCC=C12,·,-0.1,·,0.8,1.0,·,·,·,·,·
CC(NC(=O)COC(=O)c1cc(NS(=O)(=O)c2ccc(Cl)c([N+](=O)[O-])c2)ccc1O)C1CC2CCC1C2 (stereo unspecified),12.7*,0.1,53.0*,8.8*,22.2*,50.8*,9.1,1.7,38.1*,17.1*
COc1cccc(CCNS(=O)(=O)c2c(C)n[nH]c2C)c1,·,0.4,·,0.4,1.6,·,·,·,·,·
Cc1ccc(C(=O)CC2C(=O)N(c3ccccc3)C(=S)N2c2ccccc2)cc1 (stereo unspecified),1.7,-0.1,52.8*,9.3*,15.5,16.4,·,·,44.5*,18.7*
COc1ccc2nc(NC3=NCCC3)sc2c1,2.1,0.3,-7.8,-4.4,-5.6,·,·,·,·,·
CCOC1=C2[C@@H](CN(S(=O)(=O)c3ccc(C)cc3)[C@H]2c2cccc3ccccc23)[C@H]2C(=O)N(Cc3ccccc3)C(=O)[C@H]2C1,·,0.2,59.5*,8.8*,25.0*,17.3,7.7,2.0,21.2*,14.1*
O=C1OCCN1C(=O)[C@H]1[C@H](c2ccc([N+](=O)[O-])cc2)C(c2ccccc2)=NN1c1ccc(Br)cc1,8.6,-0.7,90.0*,10.7*,16.7,11.7,·,·,14.7,11.7*
O=S(=O)(Nc1ccc2c(c1)OCCO2)c1ccc2oc3ccccc3c2c1,-1.6,0.1,62.2*,11.2*,23.6*,47.3*,8.2,2.2,25.7*,14.0*
C/C(N)=C(/C#N)C(=O)COc1ncnc2ccccc12,0.0,0.3,-7.3,-5.3,-4.3,·,·,·,·,·
CCCCCCCCN1C(=O)[C@@H](CC(=O)NCc2ccccc2)C[C@@]2(C(=O)OC)C1=C[C@H](C1CCCC1)O[C@@H]2C,·,0.9,·,-3.2,5.6,·,·,·,·,·
C[C@@H]1CN([C@H](C)CO)C(=O)c2cc(NC(=O)Nc3ccc(F)cc3)ccc2O[C@@H](C)CCCCO[C@H]1CN(C)S(=O)(=O)c1cccs1,·,-0.1,81.2*,8.9*,30.1*,77.8*,4.9,1.5,41.6*,21.4*
COc1ccc(NC(=O)C(Sc2nnc(-c3ccncc3)n2-c2ccccc2C)c2ccccc2)cc1Cl (stereo unspecified),-17.0,-0.4,55.7*,15.2*,28.2*,14.5,7.4,2.2,30.4*,14.7*
Fc1c(F)c(C(F)(F)F)c(F)c(F)c1N/N=C\c1cccs1,22.4*,-0.7,62.6*,9.8*,24.3*,50.8*,13.8,4.5,32.1*,18.6*
C[C@H](O)[C@@H]1C(=O)N2CCc3c([nH]c4c(-c5ccccc5)cccc34)[C@@H]2C[C@@H]1N(C)CC1CCCCC1,·,-6.3,·,-47.9,-207.8,·,·,·,·,·
Cc1ccc2nc(Cl)c(/C=N/NC(=O)[C@H]3C[C@@H]3c3ccccc3)cc2c1,0.4,-0.3,12.4,-5.9,-13.9,·,·,·,·,·
C[C@H](O)[C@@H]1CN2CCc3c([nH]c4c(-c5ccccc5)cccc34)[C@@H]2C[C@@H]1N(C)C(=S)NCCc1ccccc1,·,1.2,·,-30.4,-121.0,·,·,·,·,·
COC(=O)C(CC(C)C)NC(=O)c1ccc([N+](=O)[O-])cc1 (stereo unspecified),-1.3,-0.9,0.5,-3.9,-5.7,·,·,·,·,·
O=C(CSc1nc2ccccc2c(=O)n1-c1ccccc1Cl)Nc1cccc(S(=O)(=O)N2CCOCC2)c1,-12.8,0.3,95.1*,9.5*,16.8,25.8,·,·,18.5,12.5*
CCCCCCC/C=C(\C)[C@@H](O)[C@@H](C)C(=O)N1CCC[C@@H]1C(=O)O,·,·,·,-1.0,7.5,·,·,·,·,·
Cc1ccc(O)c(/C=N/NC(=O)CN2CCCC2)c1,-1.8,-42.8,-1.1,-27.4,-66.4,·,·,·,·,·
C[C@H](CO)N1C[C@H](C)[C@@H](CN(C)S(=O)(=O)c2ccccc2)Oc2c(NC(=O)Nc3ccccc3)cccc2C1=O,1.2,0.5,6.4,3.5,11.7,·,·,·,·,·

# Screens deposited in PubChem by several laboratories.
